Hit rate of the full screen: of about 5,500 compounds, about 2,000 (36%) were called active. Another 18% or so got no clear call; they are omitted. No stated cut-off is given here; in the data, active means normalized growth mostly below about 0.91 (no sharp cut-off); inconclusive means no clear call, values can overlap the other calls; inactive means mostly above about 0.92. This is one part of the list.
Assay: chemical genetic growth profiling, strain panel (AID 1159580);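 further: tested at 20 µM; growth read once vehicle control cultures reached saturation at 30 °C; 1 = growth at the plate median or of vehicle wells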
Conditions: growth OD

Measured: normalized growth

CCCCCCCCCc1ccc(O)cc1
active: S. cerevisiae deletion strains, locus YJR075W, strain HOC1, stronger effect = lower value 0.256 | S. cerevisiae deletion strains, locus YKL009W, strain mrt4, stronger effect = lower value 0.616 | S. cerevisiae deletion strains, locus YKL085W, strain MDH1 (second series), stronger effect = lower value 0.311 | S. cerevisiae deletion strains, locus YKL085W, strain MDH1, stronger effect = lower value 0.311 | S. cerevisiae deletion strains, locus YKL160W, strain elf1, stronger effect = lower value 0.0913 | S. cerevisiae deletion strains, locus YKL190W, strain CNB1, stronger effect = lower value 0.139 | S. cerevisiae deletion strains, locus YKR001C, strain vps1, stronger effect = lower value 0.352 | S. cerevisiae deletion strains, locus YKR026C, strain gcn3, stronger effect = lower value 0.0658 | S. cerevisiae deletion strains, locus YKR091W, strain srl3, stronger effect = lower value 0.0785 | S. cerevisiae deletion strains, locus YLL001W, strain dnm1, stronger effect = lower value 0.0778 | S. cerevisiae deletion strains, locus YLL026W, stronger effect = lower value 0.0571 | S. cerevisiae deletion strains, locus YLL041C, strain sdh2, stronger effect = lower value 0.0651 | S. cerevisiae deletion strains, locus YLR027C, strain aat2, stronger effect = lower value 0.0531 | S. cerevisiae deletion strains, locus YLR039C, strain RIC1, stronger effect = lower value 0.106 | S. cerevisiae deletion strains, locus YLR058C, strain SHM2, stronger effect = lower value 0.136 | S. cerevisiae deletion strains, locus YLR102C, strain apc9, stronger effect = lower value 0.901 | S. cerevisiae deletion strains, locus YLR113W, strain HOG1, stronger effect = lower value 0.117 | S. cerevisiae deletion strains, locus YLR221C, strain rsa3, stronger effect = lower value 0.0526 | S. cerevisiae deletion strains, locus YLR258W, strain gsy2, stronger effect = lower value 0.062 | S. cerevisiae deletion strains, locus YLR262C, strain YPT6 (second series), stronger effect = lower value 0.0891 | S. cerevisiae deletion strains, locus YLR262C, strain YPT6, stronger effect = lower value 0.139 | S. cerevisiae deletion strains, locus YLR268W, strain sec22, stronger effect = lower value 0.74 | S. cerevisiae deletion strains, locus YLR320W, strain mms22, stronger effect = lower value 0.071 | S. cerevisiae deletion strains, locus YLR330W, strain CHS5, stronger effect = lower value 0.321 | S. cerevisiae deletion strains, locus YLR342W, strain FKS1 (second series), stronger effect = lower value 0.102 | S. cerevisiae deletion strains, locus YLR342W, strain FKS1, stronger effect = lower value 0.0664 | S. cerevisiae deletion strains, locus YLR357W, strain rsc2, stronger effect = lower value 0.148 | S. cerevisiae deletion strains, locus YLR370C, strain arc18, stronger effect = lower value 0.0667 | S. cerevisiae deletion strains, locus YLR371W, strain rom2, stronger effect = lower value 0.622 | S. cerevisiae deletion strains, locus YLR384C, strain iki3, stronger effect = lower value 0.0786 | S. cerevisiae deletion strains, locus YLR418C, strain cdc73, stronger effect = lower value 0.323 | S. cerevisiae deletion strains, locus YML016C, strain PPZ1, stronger effect = lower value 0.191 | S. cerevisiae deletion strains, locus YML032C, strain rad52, stronger effect = lower value 0.497 | S. cerevisiae deletion strains, locus YML120C, strain ndi1, stronger effect = lower value 0.0538 | S. cerevisiae deletion strains, locus YML124C, strain tub3, stronger effect = lower value 0.908 | S. cerevisiae deletion strains, locus YMR058W, strain fet3, stronger effect = lower value 0.0622 | S. cerevisiae deletion strains, locus YMR078C, strain ctf18, stronger effect = lower value 0.611 | S. cerevisiae deletion strains, locus YMR125W, strain sto1, stronger effect = lower value 0.0742 | S. cerevisiae deletion strains, locus YMR129W, stronger effect = lower value 0.0704 | S. cerevisiae deletion strains, locus YMR205C, strain PFK2, stronger effect = lower value 0.0794 | S. cerevisiae deletion strains, locus YMR223W, strain ubp8, stronger effect = lower value 0.558 | S. cerevisiae deletion strains, locus YMR231W, strain pep5, stronger effect = lower value 0.0903 | S. cerevisiae deletion strains, locus YMR263W, strain SAP30, stronger effect = lower value 0.099 | S. cerevisiae deletion strains, locus YMR307W, strain GAS1, stronger effect = lower value 0.121 | S. cerevisiae deletion strains, locus YNL067W, strain RPL9B, stronger effect = lower value 0.254 | S. cerevisiae deletion strains, locus YNL071W, strain lat1, stronger effect = lower value 0.0615 | S. cerevisiae deletion strains, locus YNL128W, strain TEP1, stronger effect = lower value 0.119 | S. cerevisiae deletion strains, locus YNL153C, strain GIM3, stronger effect = lower value 0.117 | S. cerevisiae deletion strains, locus YNL183C, strain NPR1, stronger effect = lower value 0.00185 | S. cerevisiae deletion strains, locus YNL209W, strain ssb2, stronger effect = lower value 0.0648 | S. cerevisiae deletion strains, locus YNL233W, strain BNI4, stronger effect = lower value 0.0815 | S. cerevisiae deletion strains, locus YNL248C, strain rpa49, stronger effect = lower value 0.076 | S. cerevisiae deletion strains, locus YNL250W, strain rad50, stronger effect = lower value 0.734 | S. cerevisiae deletion strains, locus YNL271C, strain bni1, stronger effect = lower value 0.749 | S. cerevisiae deletion strains, locus YNL298W, strain CLA4, stronger effect = lower value 0.437 | S. cerevisiae deletion strains, locus YNL307C, strain MCK1, stronger effect = lower value 0.292 | S. cerevisiae deletion strains, locus YNL322C, strain KRE1 (second series), stronger effect = lower value 0.11 | S. cerevisiae deletion strains, locus YNL322C, strain KRE1, stronger effect = lower value 0.167 | S. cerevisiae deletion strains, locus YNR049C, strain mso1, stronger effect = lower value 0.0733 | S. cerevisiae deletion strains, locus YNR052C, strain pop2, stronger effect = lower value 0.538 | S. cerevisiae deletion strains, locus YOL006C, strain TOP1, stronger effect = lower value 0.217 | S. cerevisiae deletion strains, locus YOL147C, strain pex11, stronger effect = lower value 0.444 | S. cerevisiae deletion strains, locus YOR001W, strain rrp6, stronger effect = lower value 0.0626 | S. cerevisiae deletion strains, locus YOR061W, strain CKA2, stronger effect = lower value 0.102 | S. cerevisiae deletion strains, locus YOR069W, strain VPS5, stronger effect = lower value 0.217 | S. cerevisiae deletion strains, locus YOR070C, strain gyp1, stronger effect = lower value 0.063 | S. cerevisiae deletion strains, locus YOR080W, strain dia2, stronger effect = lower value 0.0669 | S. cerevisiae deletion strains, locus YOR083W, strain WHI5, stronger effect = lower value 0.0608 | S. cerevisiae deletion strains, locus YOR106W, strain vam3, stronger effect = lower value 0.0604 | S. cerevisiae deletion strains, locus YOR136W, strain idh2, stronger effect = lower value 0.758 | S. cerevisiae deletion strains, locus YOR144C, strain elg1, stronger effect = lower value 0.553 | S. cerevisiae deletion strains, locus YOR184W, strain ser1, stronger effect = lower value 0.506 | S. cerevisiae deletion strains, locus YOR231W, strain MKK1, stronger effect = lower value 0.101 | S. cerevisiae deletion strains, locus YOR265W, strain rbl2, stronger effect = lower value 0.0564 | S. cerevisiae deletion strains, locus YOR270C, strain vph1, stronger effect = lower value 0.102 | S. cerevisiae deletion strains, locus YOR290C, strain snf2, stronger effect = lower value 0.0652 | S. cerevisiae deletion strains, locus YOR316C, strain cot1, stronger effect = lower value 0.799 | S. cerevisiae deletion strains, locus YPL051W, strain arl3, stronger effect = lower value 0.0626 | S. cerevisiae deletion strains, locus YPL055C, strain LGE1, stronger effect = lower value 0.1 | S. cerevisiae deletion strains, locus YPL078C, strain atp4, stronger effect = lower value 0.0621 | S. cerevisiae deletion strains, locus YPL106C, strain sse1, stronger effect = lower value 0.0816 | S. cerevisiae deletion strains, locus YPL240C, strain hsp82, stronger effect = lower value 0.0552 | S. cerevisiae deletion strains, locus YPL241C, strain CIN2, stronger effect = lower value 0.219 | S. cerevisiae deletion strains, locus YPL256C, strain CLN2, stronger effect = lower value 0.109 | S. cerevisiae deletion strains, locus YPR119W, strain clb2, stronger effect = lower value 0.67 | S. cerevisiae deletion strains, locus YPR163C, strain tif3, stronger effect = lower value 0.86 | S. cerevisiae deletion strains, locus YPR167C, strain met16, stronger effect = lower value 0.655 | S. cerevisiae deletion strains, strain wtn01, stronger effect = lower value 0.813 | S. cerevisiae strains, strain wild type, stronger effect = lower value 0.112
inactive: S. cerevisiae deletion strains, locus YKL068W, stronger effect = lower value 0.964 | S. cerevisiae deletion strains, locus YOL012C, strain htz1 0.624 | S. cerevisiae deletion strains, locus YPR141C, strain kar3, stronger effect = lower value 0.992

— PubChem BioAssay AID1159580 (chemical genetic matrix, 2015)
